# “And” between values parts separate entries of the source, which are not always exact repeats. Equal entries are not always repeated. Inconclusive results are not listed. Entries that show only a call come without a potency. A structure can be active in one record and inactive in another. The source made the active and inactive calls. Unless noted, the call rests on the fitted dose curve; in most records, active means well fitted curve in the direction sought with a large enough effect in the repeat runs; inconclusive means weak or mixed curves; inactive means no such curve, though single readings can be large; an effect the other way counts as inactive or inconclusive.
# Legend:
# [1] = qHTS assay for small molecules that induce genotoxicity in human embryonic kidney cells expressing luciferase-tagged ATAD5 (AID 651632); further: nearly all actives have a fitted effect of over 15% in size; further: potency means the concentration at half of the fitted maximal effect
# Summary of the method: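 Cells were seeded at 2,000 per well, dosed with compound, and incubated 16 hr at 37C in 5% CO2. Luciferase activity was then quantified after a 30 min room-temperature incubation with Amplite.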
# [2] = qHTS assay for small molecule agonists of the p53 signaling pathway - cell viability (AID 651633; calls by dose curve; further: nearly all actives have a fitted effect of over 30% in size; further: potency means the concentration at half of the fitted maximal effect)
# Summary of the method: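 p53RE-bla cells, seeded at 4,000 per well and rested 5 h at 37 C/5% CO2, received compounds in DMSO for 16 h at 37 C. CellTiter-Glo was then added, and luminescence was read after 30 min at room temperature to gauge cytotoxicity.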
# [3] = qHTS assay for small molecules that induce genotoxicity in human embryonic kidney cells expressing luciferase-tagged ATAD5 - cell viability (AID 651634; calls by dose curve; further: nearly all actives have a fitted effect of over 25% in size; further: potency means the concentration at half of the fitted maximal effect)
# Summary of the method: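 Cells (HEK293T, luciferase-tagged ATAD5) are seeded at 2,000 per well, dosed with compound or DMSO vehicle, and incubated 15.5 hr at 37C and 5% CO2. CellTiter-Fluor is added for 30 min before fluorescence is measured.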
# [4] = qHTS assay for small molecule disruptors of the mitochondrial membrane potential - cell viability (AID 720634; calls by dose curve; further: nearly all actives have a fitted effect of over 20% in size; further: potency means the concentration at half of the fitted maximal effect)
# Summary of the method: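 Cytotoxicity was measured by ATP quantitation in HepG2 wells that had first been treated with compound for 1 hr and stained with m-MPI dye; CellTiter-Glo incubation was 30 min at room temperature.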
# [5] = qHTS assay for small molecule disruptors of the mitochondrial membrane potential (AID 720635); further: potency means the concentration at half of the fitted maximal effect
# Summary of the method: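 HepG2 cells (2,000/well) attached overnight at 37C, then took compound for 1 hr at 37C, 5% CO2. Mito-MPS dye was added for 30 min; fluorescence was read at 490/535 nm (monomers) and 540/590 nm (aggregates).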
# [6] = qHTS assay to test for compound auto fluorescence at 460 nm (blue) in HEK293 cells (AID 720678)
# Summary of the method: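 HEK293 cells (2,000 per well, medium with 10% dialyzed FBS) attached for 4-5 hr at 37C, then received compound and stood overnight at 37C, 5% CO2. Blue fluorescence was read at Ex/Em 405/460 nm and expressed relative to triamterene.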
# [7] = qHTS assay to test for compound auto fluorescence at 590 nm (red) in HEK293 cells (AID 720679)
# Summary of the method: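 HEK293 cells (2,000/well, medium with 10% dialyzed FBS) attached for 4-5 hr at 37C, received 23 nL compound and were incubated overnight at 37C, 5% CO2. Red fluorescence was then read at 540/590nm Ex/Em, referenced to Rose Bengal sodium.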
# [8] = qHTS assay to test for compound auto fluorescence at 535 nm (green) in HEK293 cells (AID 720680)
# [9] = qHTS assay to test for compound auto fluorescence at 460 nm (blue) in HEK293 cell free culture (AID 720681)
# Summary of the method: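 Test compounds were pinned into cell-free culture medium (DMEM with 10% FBS) and fluorescence was read directly at Ex/Em 405/460 nm. Signals were expressed as fluorescence equivalents of triamterene, with DMSO vehicle as control.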
# [10] = qHTS assay to test for compound auto fluorescence at 535 nm (green) in HEK293 cell free culture (AID 720682)
# Summary of the method: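 Each library compound, or DMSO control, is added by pintool to medium alone, comprising DMEM and 10% FBS. Emission at 535 nm following 485 nm excitation is quantified against fluorescein.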
# [11] = qHTS assay to test for compound auto fluorescence at 590 nm (red) in HEK293 cell free culture (AID 720683)
# Summary of the method: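 Tox21 10K library compounds were pinned into cell-free DMEM with 10% FBS and fluorescence was read at excitation 540 nm. Activity is expressed as Rose Bengal sodium equivalency.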
# [12] = qHTS assay to test for compound auto fluorescence at 590 nm (red) in HepG2 cell free culture (AID 720684)
# Summary of the method: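 Ex 540 / Em 590 nm read of compound in cell-free MEM (10% FBS). Rose Bengal sodium reference.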
# [13] = qHTS assay to test for compound auto fluorescence at 460 nm (blue) in HepG2 cell free culture (AID 720685)
# Summary of the method: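 Cell-free plates of MEM plus 10% FBS received 23 nL compound or DMSO vehicle; blue-channel (405/460 nm) intensity scored against triamterene as reference fluorophore.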
# [14] = qHTS assay to test for compound auto fluorescence at 535 nm (green) in HepG2 cell free culture (AID 720686)
# [15] = biological target: Glucocorticoid receptor (Homo sapiens) (UniProt P04150); experiment: qHTS assay to identify small molecule agonists of the glucocorticoid receptor (GR) signaling pathway (AID 720691; active means well fitted activation curve with a large enough effect in the signal ratio in the repeat runs, not every such curve was filed as active; the % refers to the signal ratio)
# Glucocorticoid receptor (Homo sapiens), sequence (P04150 whole entry, looked up): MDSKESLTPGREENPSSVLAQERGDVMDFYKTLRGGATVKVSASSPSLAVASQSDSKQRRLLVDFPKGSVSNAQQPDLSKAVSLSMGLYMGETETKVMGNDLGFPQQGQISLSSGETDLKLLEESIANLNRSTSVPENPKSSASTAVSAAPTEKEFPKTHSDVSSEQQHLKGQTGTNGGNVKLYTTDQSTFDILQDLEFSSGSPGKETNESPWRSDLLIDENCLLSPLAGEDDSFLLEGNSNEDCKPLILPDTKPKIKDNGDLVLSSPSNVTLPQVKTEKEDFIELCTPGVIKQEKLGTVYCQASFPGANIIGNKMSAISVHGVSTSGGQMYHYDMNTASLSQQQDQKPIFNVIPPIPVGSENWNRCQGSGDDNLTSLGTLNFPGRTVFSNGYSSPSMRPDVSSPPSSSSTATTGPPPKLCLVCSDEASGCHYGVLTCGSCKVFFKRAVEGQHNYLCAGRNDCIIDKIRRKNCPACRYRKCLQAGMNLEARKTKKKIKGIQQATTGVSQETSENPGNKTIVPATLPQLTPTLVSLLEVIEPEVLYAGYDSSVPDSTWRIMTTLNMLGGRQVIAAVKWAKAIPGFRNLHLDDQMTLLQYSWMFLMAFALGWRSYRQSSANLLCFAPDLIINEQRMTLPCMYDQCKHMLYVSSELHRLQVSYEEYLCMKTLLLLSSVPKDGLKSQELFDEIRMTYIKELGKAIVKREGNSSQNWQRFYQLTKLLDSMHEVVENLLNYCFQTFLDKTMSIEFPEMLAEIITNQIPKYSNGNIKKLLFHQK
# Summary of the method: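 Steps: seed GR-bla HeLa cells, incubate 4 h at 37 C/5% CO2; pin-transfer DMSO-dissolved compounds; incubate 18 h at 37 C; add LiveBLAzer B/G FRET substrate; after 2 h at room temperature, measure fluorescence.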
# [16] = biological target: Glucocorticoid receptor (Homo sapiens) (UniProt P04150); experiment: qHTS assay to identify small molecule antagonists of the glucocorticoid receptor (GR) signaling pathway (AID 720692; active means well fitted inhibition curve with a large enough effect in the signal ratio in the repeat runs, not every such curve was filed as active; the % refers to the signal ratio; further: potency means the concentration at half of the fitted maximal effect)
# Summary of the method: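 Antagonism was scored as loss of dexamethasone-driven (5 nM final) reporter signal in HeLa cells bearing a glucocorticoid response element–beta-lactamase construct, after 18 h compound exposure at 37 C and 2 h FRET substrate loading.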
# [17] = qHTS assay to test for compound auto fluorescence at 535 nm (green) in HepG2 cells (AID 720675)
# [18] = qHTS assay to test for compound auto fluorescence at 590 nm (red) in HepG2 cells (AID 720674)
# Summary of the method: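 Rose Bengal sodium served as the red fluorophore standard. HepG2 monolayers (overnight attachment, MEM with 10% FBS) were exposed to test compounds for 1 hr at 37 C and read at Ex 540/Em 590 nm.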
# [19] = qHTS assay to test for compound auto fluorescence at 460 nm (blue) in HepG2 cells (AID 720687)
# Summary of the method: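 Cells (2,000/well in MEM with 10% FBS) attached overnight at 37 C, then were exposed to compound or DMSO for 1 hr at 37 C, 5% CO2. Fluorescence read at Ex/Em 405/460 nm, expressed as triamterene-equivalent signal.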
# [20] = qHTS assay for small molecule agonists of the p53 signaling pathway (AID 651631; calls by dose curve; further: nearly all actives have a fitted effect of over 15% in size)
# Summary of the method: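 Beta-lactamase reporter activity under p53 response elements was quantified in HCT-116 cells by FRET fluorescence, following 16 h incubation with test compounds at 37 °C and 2 h substrate development at room temperature.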
SMILES,Potency [1],Potency [2],Potency [3],Potency [4],Potency [5],outcome [6],outcome [7],outcome [8],outcome [9],outcome [10],outcome [11],outcome [12],outcome [13],outcome [14],Potency [15],Potency [16],outcome [17],outcome [18],outcome [19],Potency [20]
CCCCN(CC)c1c([N+](=O)[O-])cc(C(F)(F)F)cc1[N+](=O)[O-],inactive,inactive,inactive,inactive,6.86 µM (active),inactive,inactive,inactive,inactive,inactive,inactive,inactive,inactive,inactive,inactive,inactive,–,–,–,–
N#CC(Br)Br,inactive,inactive,inactive,inactive,inactive,inactive,inactive,inactive,inactive,inactive,inactive,inactive,inactive,inactive,inactive,inactive,inactive,–,–,–
Brc1ccc(Oc2cc(Br)c(Br)cc2Br)c(Br)c1,inactive,inactive,inactive,inactive,4.86 µM (active) and 8.7 µM (active),inactive,inactive,inactive,inactive,inactive,inactive,inactive,inactive,inactive,–,–,inactive,inactive,–,–
Cc1cccc(N)c1N,inactive,inactive,inactive,inactive,21 µM (active) and 17.2 µM (active),inactive,inactive,inactive,inactive,inactive,inactive,inactive,inactive,inactive,inactive,inactive,inactive,–,inactive,–
Nc1ccc(-c2ccc(N)c(N)c2)cc1N,inactive,48.6 µM (active),inactive,inactive,216 nM (active) and 7.7 µM (active),inactive,inactive,inactive,inactive,inactive,inactive,inactive,inactive,inactive,–,–,inactive,inactive,inactive,–
CC(C)=CC1C(C(=O)OCc2coc(Cc3ccccc3)c2)C1(C)C (stereo not given),inactive,inactive,inactive,–,48.6 µM (active) and 61.1 µM (active),inactive,inactive,inactive,inactive,inactive,inactive,inactive,inactive,inactive,inactive,21.8 µM (active),inactive,inactive,inactive,–
O=C(CCl)c1ccccc1,68.6 µM (active),inactive,inactive,inactive,inactive,inactive,inactive,inactive,inactive,inactive,inactive,inactive,inactive,inactive,inactive,inactive and 54.9 µM (active),inactive,inactive,–,–
N#Cc1cc(Br)c(O)c(Br)c1,inactive,inactive,inactive,11.7 µM (active),13.7 µM (active) and 4.17 µM (active),inactive,inactive,inactive,inactive,inactive,inactive,inactive,inactive,inactive,inactive,–,–,–,inactive,–
CCCCC(CC)COC(=O)Cl (stereo not given),inactive,inactive,inactive,–,–,inactive,inactive,inactive,inactive,inactive,inactive,inactive,inactive,inactive,inactive,inactive,inactive,inactive,inactive,–
Cc1ccc2c(c1N)C(=O)c1ccccc1C2=O,13.5 µM (active) and 9.69 µM (active),inactive,12.2 µM (active),–,480 nM (active) and 386 nM (active),inactive,inactive,inactive,inactive,inactive,inactive,inactive,inactive,inactive,inactive,–,inactive,inactive,inactive,–
COP(=S)(OC)Oc1ccc([N+](=O)[O-])cc1,–,inactive,–,inactive and 54.5 µM (active),34.4 µM (active),inactive,inactive,inactive,inactive,inactive,inactive,inactive,inactive,inactive,–,–,–,inactive,inactive,inactive
CC(C)Oc1cc(-n2nc(C(C)(C)C)oc2=O)c(Cl)cc1Cl,inactive,inactive,inactive,12 µM (active) and 54.5 µM (active),24 µM (active) and 43.3 µM (active),inactive,inactive,inactive,inactive,inactive,inactive,inactive,inactive,inactive,inactive,–,–,inactive,inactive,–
c1cc(OCC2CO2)ccc1Cc1ccc(OCC2CO2)cc1 (stereo not given),inactive,54.7 µM (active),inactive,inactive,–,inactive,inactive,inactive,inactive,inactive,inactive,inactive,inactive,inactive,inactive,–,inactive,inactive,inactive,–
CC(C)(C)c1ccccc1O,inactive,inactive,inactive,–,–,inactive,inactive,inactive,inactive,inactive,inactive,inactive,inactive,inactive,inactive,inactive,inactive,inactive,inactive,–
C=C(C)[C@H]1Cc2c(ccc3c2O[C@@H]2COc4cc(OC)c(OC)cc4[C@@H]2C3=O)O1,inactive,–,139 nM (active) and 486 nM (active),11.9 µM (active) and 31 µM (active) and 12.2 µM (active),15 µM (active) and 31 µM (active) and 4.86 µM (active),inactive,inactive,inactive,inactive,inactive,inactive,inactive,inactive,inactive,inactive,–,inactive,inactive,inactive,–
Cc1ccc(N)c(N)c1,68.8 µM (active) and 68.6 µM (active),inactive,inactive,inactive,–,inactive,inactive,inactive,inactive,inactive,inactive,inactive,inactive,inactive,inactive,inactive,–,inactive,–,–
C=CCc1ccc(OC)cc1,–,inactive,inactive,inactive,–,inactive,inactive,inactive,inactive,inactive,inactive,inactive,inactive,inactive,–,–,inactive,inactive,inactive,–
C1=Cc2cccc3cccc1c23,inactive,inactive,inactive,inactive,–,inactive,inactive,inactive,inactive,inactive,inactive,inactive,inactive,inactive,inactive,inactive,–,–,–,–
Oc1cc(Cl)c(Cl)cc1Cl,inactive,inactive,inactive,–,5.96 µM (active) [middle of 4 runs],inactive,inactive,inactive,inactive,inactive,inactive,inactive,inactive,inactive,–,–,inactive,inactive,–,–
C#CCOS(=O)OC1CCCCC1Oc1ccc(C(C)(C)C)cc1 (stereo not given),inactive,inactive,inactive,inactive and 3.86 µM (active),15.4 µM (active) and 24.3 µM (active),inactive,inactive,inactive,inactive,inactive,inactive,inactive,inactive,inactive,inactive,43.7 µM (active),inactive,–,inactive,–
Oc1ccc(-c2ccccc2)cc1,inactive,inactive,inactive,53.8 µM (active) and 48.6 µM (active),24 µM (active) and 13.7 µM (active),inactive,inactive,inactive,inactive,inactive,inactive,inactive,inactive,inactive,inactive,–,inactive,inactive,inactive,–
Cc1c(COC(=O)[C@@H]2[C@H](/C=C(\Cl)C(F)(F)F)C2(C)C)cccc1-c1ccccc1,inactive,–,inactive,inactive,26.7 µM (active) and 34.3 µM (active),inactive,inactive,inactive,inactive,inactive,inactive,inactive,inactive,inactive,–,–,inactive,inactive,inactive,–
S=C1NCCN1,–,inactive,inactive,–,–,inactive,inactive,inactive,inactive,inactive,inactive,inactive,inactive,inactive,–,–,–,inactive,–,inactive
O=C(NC(=O)c1c(F)cccc1F)Nc1ccc(Cl)cc1,inactive,inactive,inactive,inactive,inactive,inactive,inactive,inactive,inactive,inactive,inactive,inactive,inactive,inactive,–,–,inactive,inactive,inactive,–
CCC(C)c1ccc(O)cc1 (stereo not given),inactive,inactive,inactive,inactive,27.6 µM (active) and 24.3 µM (active),inactive,inactive,inactive,inactive,inactive,inactive,inactive,inactive,inactive,inactive,inactive,–,–,–,–
NC(=S)Nc1ccccc1,inactive,inactive,inactive,–,–,inactive,inactive,inactive,inactive,inactive,inactive,inactive,inactive,inactive,inactive,inactive,–,inactive,inactive,–
CCOCN(C(=O)CCl)c1c(C)cccc1CC,inactive,inactive,inactive,inactive,–,inactive,inactive,inactive,inactive,inactive,inactive,inactive,inactive,inactive,inactive,–,inactive,inactive,inactive,–
